From PubChem BioAssay (NCATS) come the findings set out here.

For experiment [1], the system named is Zika virus NS2B-NS3 protease (unlinked complex). Put plainly: Primary screen GU Rhodamine qHTS for Zika virus inhibitors: Unlinked NS2B-NS3 protease assay (AID 1347159). Further: nearly all actives have a fitted effect of over 60% in size. In outline: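 Compounds, tested up to 114 microM, were incubated for 15 minutes with 25 nM unlinked NS2B-NS3 protease at pH 8.0. Cleavage of 1.5 microM Rhodamine110 substrate was then followed by fluorescence for 15 minutes.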
On the technique in general: In qHTS, concentration-response curves come from the screen itself.

In experiment [2] the test system is Zika virus NS2B-NS3 protease (linked construct). Put plainly: Primary screen NINDS Rhodamine qHTS for Zika virus inhibitors (AID 1347160). Further: nearly all actives have a fitted effect of over 55% in size. In outline: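 Percent inhibition, normalized to uninhibited and enzyme-free controls, is fitted to a 4-parameter Hill equation. Fluorescence change comes from a 15-min cleavage of 1.5 microM bis-peptide Rhodamine110 substrate by 25 nM linked NS2B-NS3 at room temperature.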

SMILES strings stand for the structures. Results filed as inconclusive are left out. A call without a number means that no potency is given here. Calls of active or inactive are those of the source. The call rests on the fitted dose curve; in most records, active means well fitted inhibition curve with a large enough effect; inconclusive means small, poorly fitted or top-dose-only effect; inactive means no such curve, though single readings can be large or run the other way.

On to `COC(=O)C1=CO[C@@H](O[C@@H]2O[C@H](CO)[C@@H](O)[C@H](O)[C@H]2O)[C@@H]2[C@@H](C)[C@@H](OC(=O)/C=C/c3ccccc3)[C@@H](O)[C@H]12`, for which the Potency entry in experiment [1] and in experiment [2] was “inactive” in each case.
On to `CC1CCC2(NC1)OC1C(O)C3C4CCC5CC(O[C@@H]6O[C@H](CO)[C@@H](O)[C@H](O)[C@H]6O[C@@H]6O[C@@H](C)[C@H](O)[C@@H](O)[C@H]6O)CCC5(C)C4CCC3(C)C1C2C` (some centres undefined), for which the Potency entry in experiment [1] and in experiment [2] was “inactive” in each case.
`C[C@@]12CC3(S(=O)(=O)O)OC(O1)[C@]1(COC(=O)c4ccccc4)[C@H]3C[C@]21O[C@@H]1O[C@H](CO)[C@@H](O)[C@H](O)[C@H]1O`: the Potency result in experiment [1] and in experiment [2] was “inactive” in each case.
As to `O=C(OC[C@H]1O[C@H](O[C@]2(CO)O[C@H](CO)[C@@H](O)[C@@H]2O)[C@H](O)[C@@H](O)[C@@H]1O)c1ccc(O)cc1`, the Potency entry in experiment [1] and in experiment [2] was “inactive” in each case.
`C/C=C(\C)C(=O)OC[C@H]1O[C@@H](O[C@H]2[C@@H](O[C@H]3O[C@H](COC(=O)/C(C)=C/C)[C@@H](O)[C@H](O)[C@H]3O[C@@H]3O[C@H](CO)[C@@H](O)[C@H](OC(=O)/C(C)=C/C)[C@H]3O)O[C@H](COC(=O)/C(C)=C/C)[C@@H](O)[C@@H]2O)[C@H](O)[C@@H](O)[C@@H]1O`: the Potency result in experiment [1] and in experiment [2] was “inactive” throughout.
`CC(=O)O[C@@H](C[C@@H]1C=C(C)C(=O)O1)[C@H](C)[C@H]1CCC2[C@@]3(C)CC[C@H](O[C@@H]4O[C@H](CO)[C@@H](O)[C@H](O)[C@H]4O[C@@H]4O[C@@H](C)[C@H](O)[C@@H](O)[C@H]4O)C(C)(C)C3CC[C@@]2(C)[C@@]12COC(=O)C2` (some centres undefined): the Potency entry in experiment [1] and in experiment [2] was “inactive” in each case.
In the case of `CC1=C2CC(=O)C(C)CC/C=C(\C)CC2OC1=O` (centres undefined), the Potency entry in experiment [1] and in experiment [2] was “inactive” in each case.
